Source: PubChem BioAssay (NCATS)
Where “and” joins values, the source holds several entries; their conditions need not be identical. Identical values can stand only once. Results filed as inconclusive are left out. Calls of active or inactive are those of the source. Unless noted, calls come from the whole dose curve; as a rule, active = well fitted curve in the direction sought with a large enough effect; inconclusive = small, poorly fitted or top-dose-only effect, or another doubt; inactive = no such curve, though single readings can be large; an effect the other way counts as inactive or inconclusive.

Key:
[1] = Cell Viability - LYMP2-018 (AID 985);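 note: compound exposure lasted 24 hr at 37 °C; plate controls were DMSO only for no effect and tetraoctylammonium bromide at 92 µM for full effect; nearly all actives have a fitted effect of over 50% in size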
In short: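 Acute cytotoxicity is scored as a concentration-dependent drop in intracellular ATP after 24 hr exposure of the lymphoblastoid line in complete culture medium, measured by luciferase luminescence. Potency is expressed as AC50 from Hill modelling.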

[2] = Cell Viability - LYMP2-020 (AID 986);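 note: cells exposed to compound for 24 h at 37 °C; plate controls were DMSO only for no effect and tetraoctylammonium bromide at 92 µM for full effect; nearly all actives have a fitted effect of over 55% in size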
In short: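 Acute cytotoxicity in a human lymphoblastoid line is scored as a concentration-dependent fall in cellular ATP after 24 hr at 37 C in complete medium. The positive control is tetraoctylammonium bromide, and potency is given as Hill-fit AC50.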

[3] = Cell Viability - LYMP2-026 (AID 989);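 note: cells exposed to compound for 24 h at 37 °C; % is set by controls: 0 for no effect and ±100 for the full control effect; nearly all actives have a fitted effect of over 50% in size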
In short: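 Concentration-dependent loss of intracellular ATP in human lymphoblastoid cells after 24 hr at 37 C, quantified by luciferase luminescence. AC50 derived from standard Hill equation.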

[4] = biological target: Alpha-galactosidase A (Homo sapiens) (UniProt P06280); test: Counterscreen for Glucocerebrosidase Inhibitors: qHTS Assay for Human alpha-Galactosidase at pH 4.5 (AID 992); note: 0% is about no effect
Chain of Alpha-galactosidase A (Homo sapiens) (P06280 whole entry, looked up): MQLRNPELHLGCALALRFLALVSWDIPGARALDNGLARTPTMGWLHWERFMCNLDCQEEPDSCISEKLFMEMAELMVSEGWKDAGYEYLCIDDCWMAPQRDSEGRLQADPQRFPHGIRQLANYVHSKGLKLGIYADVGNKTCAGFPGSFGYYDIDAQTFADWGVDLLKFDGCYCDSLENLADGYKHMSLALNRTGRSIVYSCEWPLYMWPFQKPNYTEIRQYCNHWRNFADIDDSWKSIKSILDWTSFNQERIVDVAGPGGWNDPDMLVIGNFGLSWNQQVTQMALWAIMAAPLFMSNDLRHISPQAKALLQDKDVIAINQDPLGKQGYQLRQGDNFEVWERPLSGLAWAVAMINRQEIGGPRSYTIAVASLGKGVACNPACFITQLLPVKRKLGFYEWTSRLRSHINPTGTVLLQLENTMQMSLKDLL
In short: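 Quantitative HTS: compounds tested from 0.7 nM up to 77 uM against 2 nM enzyme with 80 uM 4-MU alpha-D-galactopyranoside. The 20 min room-temperature reaction is stopped with 1M NaOH/1M glycine, pH 10.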

[5] = Cell Viability - LYMP1-002 - Assay at 24 hr (AID 993); note: % is set by controls: 0 for no effect and ±100 for the full control effect
In short: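 qHTS, LYMP1-002 lymphoblastoid, 24 h cpd, 37 C, CellTiter-Glo ATP luminescence; AC50 via Hill eq.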

[6] = Cell Viability - LYMP1-002 - Assay at 40 hr (AID 994);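 note: 0% = DMSO only and full inhibition = 92 µM tetraoctylammonium bromide; nearly all actives have a fitted effect of over 60% in size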
In short: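 Viability in the human lymphoblastoid line was measured as intracellular ATP via CellTiter-Glo after 40 hr compound exposure. Tetraoctylammonium bromide served as positive control.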

[7] = biological target: alpha-glucosidase (Oryza sativa, rice) (UniProt Q653V4); test: Counterscreen for Glucocerebrosidase Inhibitors: qHTS Assay for Rice alpha-Glucosidase at pH 5.0 (AID 997);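 note: 0% = full activity with enzyme and -100% = basal without enzyme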
In short: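 Rice alpha-glucosidase (4 nM final) with 400 uM 4-methylumbelliferyl-alpha-D-glucopyranoside in citrate buffer pH 5.0, 20 min at room temperature, stopped at pH 10; fluorescence 365/440 nm, compounds 0.7 nM–77 uM, AC50 from Hill fits.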

[8] = qHTS Assay for Lipid Storage Modulators (AID 1519; calls by dose curve; for activity change, negative = inhibition: % is set by controls: 0 for no effect and ±100 for the full control effect); conditions: Drosophila S3 cells, BODIPY lipid droplet/cell ratio, laser cytometry, cells loaded with oleic acid
In short: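 Cells seeded at 5,000 per well were treated with compounds over a concentration series and loaded with oleic acid (400 uM, as added). Lipid droplet fluorescence (488 nm excitation, 500-530 nm channel) was read by laser-scanning cytometry and normalized to 20 uM Triacsin C.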

[9] = biological target: DNA repair nuclease/redox regulator APEX1 (Homo sapiens) (UniProt P27695); test: qHTS Validation Assay for Inhibitors of the Human Apurinic/apyrimidinic Endonuclease 1 (APE1) (AID 1705;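 note: TAMRA fluorescence gain over two minutes as APE1 cuts a quenched THF abasic duplex; % is set by controls: 0 for no effect and ±100 for the full control effect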)
Chain of DNA repair nuclease/redox regulator APEX1 (Homo sapiens) (P27695 whole entry, looked up): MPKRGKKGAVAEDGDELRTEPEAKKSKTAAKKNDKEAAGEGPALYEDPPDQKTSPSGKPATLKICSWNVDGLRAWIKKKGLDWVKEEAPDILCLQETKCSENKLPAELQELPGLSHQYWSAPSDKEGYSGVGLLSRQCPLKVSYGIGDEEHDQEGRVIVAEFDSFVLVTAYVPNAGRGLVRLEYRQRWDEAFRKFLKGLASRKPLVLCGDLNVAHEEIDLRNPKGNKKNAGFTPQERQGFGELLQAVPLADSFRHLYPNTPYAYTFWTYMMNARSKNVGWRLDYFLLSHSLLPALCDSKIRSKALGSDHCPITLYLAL
In short: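 Substrate: 50 nM final fluorophore/quencher THF-abasic duplex. Enzyme preincubated with compounds 15 min, RT. Progress derived from fluorescence difference, third minus first kinetic read.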

[10] = Validation of Assay for Modulators of Lamin A Splicing (AID 1459; active = well fitted curve in the direction sought with a large enough effect in the signal ratio; the % refers to the signal ratio;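 note: cells exposed to compound for two days before reading; 0% is about no effect; ratio rise marks activators and ratio drop marks inhibitors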)
In short: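 Dual-reporter HeLa S3 line (lamin A-EGFP minigene, DsRed2) treated with compounds 48 hrs, 0.5% DMSO final. Endpoint: EGFP/DsRed2 total intensity ratio from laser-scanning microplate cytometry.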

[11] = measured here: cell count channel max response
[12] = measured here: lipid channel max response

With CC(=O)c1ccc(S(=O)(=O)NC(=O)NC2CCCCC2)cc1 the Potency [1] was “inactive”, the Potency [2] was “inactive” and the Potency [3] was “inactive”. For the same compound, the outcome [4] was “inactive”, the Potency [5] was “inactive” and the Potency [6] was “inactive”. For the same compound, the outcome [7] was “inactive”, the activity change, negative = inhibition ([8]; at 25.7 µM (top of the series)) was -0.412% (inactive) and the activity change, negative = inhibition ([8]; at 57.5 µM (top of the series)) was 2.09% (inactive). For the same compound, the max response [8, 11] was -7.61% and -6.03%, the max response [8, 12] was -6.16% and -3.34% and the outcome [9] was “inactive”.
In the case of CCN1CCC[C@H]1CNC(=O)c1cc(S(N)(=O)=O)ccc1OC, the outcome [4] is reported as “inactive”, the outcome [7] is reported as “inactive” and the activity change, negative = inhibition ([8]; at 25.7 µM (top of the series)) is reported as -2.7% (inactive). The activity change, negative = inhibition ([8]; at 57.5 µM (top of the series)) was -2.29% (inactive) and -0.529% (inactive), the max response [8, 11] was -6.81% and 8.22% and 14.9% and the max response [8, 12] was -10.9% and 9.44% and 14.1%. The outcome [9] was “inactive”.
For O=c1c(-c2ccc(O)cc2)coc2cc(O)ccc12, the Potency [1] was “inactive”, the Potency [2] was “inactive” and the Potency [3] was “inactive”. The outcome [4] was “inactive”, the Potency [5] was “inactive” and the Potency [6] was “inactive”. For the same compound, the outcome [7] was “inactive”, the outcome [10] was “inactive” and the activity change, negative = inhibition ([8]; at 57.5 µM (top of the series)) was 2.37% (inactive) and 2.36% (inactive) and 1.08% (inactive). The max response [8, 11] was 20.5% and -6.62% and -6.98%, the max response [8, 12] was 24.2% and -1.3% and -6.64% and the outcome [9] was “inactive”.
For NC(N)=Nc1nc(CSCC/C(N)=N/S(N)(=O)=O)cs1, the outcome [4] was “inactive”, the outcome [7] was “inactive” and the activity change, negative = inhibition ([8]; at 25.7 µM (top of the series)) was -0.328% (inactive). The activity change, negative = inhibition ([8]; at 57.5 µM (top of the series)) was 0.654% (inactive), the max response [8, 11] was 10.2% and -8.15% and the max response [8, 12] was 9.12% and -7.51%. The outcome [9] was “inactive”.
For Cc1cccc(C)c1OCC(C)N (configuration not stated), the activity change, negative = inhibition ([8]; at 57.5 µM (top of the series)) was 1.76% (inactive) and 1.1% (inactive), the max response [8, 11] was 8.91% and -0.493% and the max response [8, 12] was 19.3% and 0.0191%. For the same compound, the outcome [9] was “inactive”.
In the case of c1ccc2c(Cc3c[nH]c4ccccc34)c[nH]c2c1, the activity change, negative = inhibition ([8]; at 57.5 µM (top of the series)) is reported as 12.9% (inactive), the max response [8, 11] is reported as 7.31% and the max response [8, 12] is reported as 20.3%.
In the case of COc1ccc(-c2coc3cc(O)cc(O)c3c2=O)cc1, the activity change, negative = inhibition ([8]; at 57.5 µM (top of the series)) is reported as 4.62% (inactive) and -2.47% (inactive), the max response [8, 11] is reported as -4.41% and 15.8% and the max response [8, 12] is reported as 0.883% and 14.1%.
In the case of CC(C)[C@H](CO)Nc1nc(Nc2ccc(C(=O)O)c(Cl)c2)c2ncn(C(C)C)c2n1, the activity change, negative = inhibition ([8]; at 57.5 µM (top of the series)) is reported as 6.65% (inactive), the max response [8, 11] is reported as 12.5% and the max response [8, 12] is reported as 19.1%.
With Nc1ncnc2c1ncn2[C@@H]1O[C@@H](CO)[C@H](O)[C@H]1O the activity change, negative = inhibition ([8]; at 25.7 µM (top of the series)) was -0.901% (inactive), the max response [8, 11] was -3.51% and the max response [8, 12] was -9.07%.
In the case of CC(=O)CCCCn1c(=O)c2c(ncn2C)n(C)c1=O, the outcome [4] is reported as “inactive”, the outcome [7] is reported as “inactive” and the activity change, negative = inhibition ([8]; at 25.7 µM (top of the series)) is reported as -2.17% (inactive). For the same compound, the activity change, negative = inhibition ([8]; at 57.5 µM (top of the series)) was 7.3% (inactive), the max response [8, 11] was 6.56% and 15.7% and the max response [8, 12] was 4.54% and 26.5%. The outcome [9] was “inactive”.
In the case of CCCCCCCCCCCC1=C(O)C(=O)C=C(O)C1=O, the activity change, negative = inhibition ([8]; at 57.5 µM (top of the series)) is reported as 11.6% (inactive) and 5.79% (inactive), the max response [8, 11] is reported as 14.8% and -11.9% and the max response [8, 12] is reported as 24.3% and -12.6%.
In the case of C[C@]12CCC3c4ccc(O)cc4CCC3C1CCC2=O (some centres not stated), the activity change, negative = inhibition ([8]; at 57.5 µM (top of the series)) is reported as 3.27% (inactive), the max response [8, 11] is reported as -11.3% and the max response [8, 12] is reported as -4.67%.
In the case of CC(=O)O[C@]1(C(C)=O)CC[C@H]2[C@@H]3C=C(Cl)C4=CC(=O)[C@@H]5C[C@@H]5[C@]4(C)[C@H]3CC[C@@]21C, the Potency [1] is reported as “inactive”, the Potency [2] is reported as “inactive” and the Potency [3] is reported as “inactive”. For the same compound, the Potency [5] was “inactive” and the Potency [6] was “inactive”.
